HP1b chromo inh: HP1-beta chromodomain-methylated histone interaction inhibition | Potency, µM (doses to about 114 µM), inactives show at the top dose activity change, negative = inhibition, most hits filed as inhibitors | AlphaScreen HP1-beta / biotin-H3K9me3 peptide binding | hit rate 0.56% among 390,000 | AID 540317; also: potency is read from the fitted curve at half-maximal effect; nearly all actives have a fitted effect of over 70% in size
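Compound inhibition of the preformed complex between 50 nM HP1-beta and 50 nM biotinylated H3K9me3 peptide was read by AlphaScreen. Buffer was PBS pH 7.4 with 0.01% Tween-20. Incubations ran 30 min at room temperature, with 10 ug/mL donor/acceptor beads.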
PI5P4K alpha inh: inhibitors of human PI5P4K alpha; PI5P4Kalpha enzyme, ADP-Glo luminescence, 60 min; stronger effect = lower value; hit rate 1.2% among 330,000; P48426; max response, %; active = max response of -50% or lower; inconclusive = between -30% and -50%; inactive = -30% or higher; also: value at the top dose of about 77 µM; % is scaled to controls: 0 for no effect and ±100 for the full control effect
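Luminescence from ADP-Glo served as readout of PI5P4Kalpha activity in a qHTS format. Reaction: enzyme, substrate, compound, ATP at 5 microM final, 60 min at RT.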
G9a block: blocks human histone lysine methyltransferase G9a. Potency, µM (doses to about 102 µM), for the others: at the top dose activity, negative = inhibition, usual class: inhibitors. G9a H3K9 monomethylation, AlphaScreen, 2 h. Q96KQ7. AID 504332. hit rate 8.8% among 350,000; also: potency is read from the fitted curve at half-maximal effect; % is scaled to controls: 0 for no effect and ±100 for the full control effect; nearly all actives have a fitted effect of over 75% in size
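G9a (20 nM) was preincubated 15 min with compound, then reacted 2 h at room temperature with 500 nM biotin-H3K9 peptide and 20 µM SAM. Monomethyl-H3K9 detected by AlphaScreen using anti-H3K9me1 antibody.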
L3MBTL1 inh: blocks human L3MBTL1; Q9Y468; AlphaScreen L3MBTL1–H3K9me1 peptide binding; Potency, µM (titrated, usually from 57.1 µM), inactives show at the highest dose activity, negative = inhibition, usual class: inhibitors; hit rate 0.66% among 230,000; also: potency is read from the fitted curve at half-maximal effect; % is scaled to controls: 0 for no effect and ±100 for the full control effect; nearly all actives have a fitted effect of over 60% in size
Target sequence (Q9Y468 whole entry, looked up): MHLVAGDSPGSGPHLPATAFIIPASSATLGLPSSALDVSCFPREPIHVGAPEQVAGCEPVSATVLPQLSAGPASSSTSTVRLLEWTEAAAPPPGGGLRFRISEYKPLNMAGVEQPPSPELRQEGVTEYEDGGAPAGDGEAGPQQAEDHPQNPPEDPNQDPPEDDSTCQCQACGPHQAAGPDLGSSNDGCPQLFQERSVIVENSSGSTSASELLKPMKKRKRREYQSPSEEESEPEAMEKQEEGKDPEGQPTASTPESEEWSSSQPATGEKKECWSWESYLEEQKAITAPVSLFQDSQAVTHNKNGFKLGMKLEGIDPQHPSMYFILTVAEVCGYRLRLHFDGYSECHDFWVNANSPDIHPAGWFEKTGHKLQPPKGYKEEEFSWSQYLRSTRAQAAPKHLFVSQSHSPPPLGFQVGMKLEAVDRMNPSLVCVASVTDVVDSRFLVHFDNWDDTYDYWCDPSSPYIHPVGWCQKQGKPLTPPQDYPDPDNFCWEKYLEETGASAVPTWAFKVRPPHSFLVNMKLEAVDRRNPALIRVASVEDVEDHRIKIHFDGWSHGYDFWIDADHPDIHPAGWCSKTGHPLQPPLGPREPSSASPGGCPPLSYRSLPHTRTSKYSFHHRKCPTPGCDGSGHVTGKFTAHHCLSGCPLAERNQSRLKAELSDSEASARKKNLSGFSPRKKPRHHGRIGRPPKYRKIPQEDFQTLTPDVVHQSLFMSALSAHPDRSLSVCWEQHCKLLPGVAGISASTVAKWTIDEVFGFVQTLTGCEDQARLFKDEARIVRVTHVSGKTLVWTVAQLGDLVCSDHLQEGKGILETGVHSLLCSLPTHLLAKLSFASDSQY
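L3MBTL1 (50 nM) pre-complexed 30 min with biotinylated H3(1-15)K9me1 peptide (75 nM), then compounds added for 30 min at room temperature; AlphaScreen streptavidin donor/nickel chelate acceptor beads (10 ug/mL final) read after 30 min dark incubation.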
BAZ2B inh: BAZ2B (human) inhibition | hit rate 4.4% among 360,000 | Potency, µM (highest dose often 114 µM), for inactives: at the highest dose activity change, negative = inhibition, most hits filed as inhibitors | AlphaScreen BAZ2B-H3K14Ac peptide displacement; also: potency is read from the fitted curve at half-maximal effect; % is scaled to controls: 0 for no effect and ±100 for the full control effect; nearly all actives have a fitted effect of over 60% in size
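AlphaScreen luminescence quantifies BAZ2B engagement of H3K14Ac peptide; the protein and biotinylated peptide are both at 50 nM final, buffer PBS pH 7.4 with 0.01% Tween-20, all steps at room temperature.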
JMJD2A Tudor inh: inhibitors of human JMJD2A Tudor domain; hit rate 4.4% among 390,000; Potency, µM (titrated, usually from 114 µM), for inactives: top-dose activity change, negative = inhibition, hits mostly inhibitors; O75164; AlphaScreen JMJD2A-Tudor / H3K4me3 peptide binding; also: potency is read from the fitted curve at half-maximal effect; % is scaled to controls: 0 for no effect and ±100 for the full control effect; nearly all actives have a fitted effect of over 50% in size
* hit, by the source's call; [ ] = another dose, or the depositor's remark. An excerpt weighted towards active compounds, which were near 11% of everything screened. Unless noted, calls follow the shape of the dose curve; as a rule, active = well fitted inhibition curve with a large enough effect; inconclusive = small, poorly fitted or top-dose-only effect; inactive = no such curve, though single readings can be large or run the other way.

What do the screens show for `ON=C1c2ccccc2-c2ccc(F)cc21`?
HP1b chromo inh: 37.8%; PI5P4K alpha inh: 80.3; JMJD2A Tudor inh: -14.6%

What do the screens show for `CN(C)c1ccc(SC#N)cc1`?
HP1b chromo inh: 23.3%; PI5P4K alpha inh: -5.7; G9a block: 50.1µM*; L3MBTL1 inh: -11.0%; BAZ2B inh: -20.7%; JMJD2A Tudor inh: -17.6%

Results for O=c1ccc(=O)n(-c2ccccc2)[nH]1 ?
HP1b chromo inh: inconclusive; PI5P4K alpha inh: -8.2; G9a block: 14.1µM*; L3MBTL1 inh: 9.3%; BAZ2B inh: -1.2%; JMJD2A Tudor inh: 79.4µM*

What do the screens show for `COCCN(CCOC)c1ncnc2c1c(-c1ccccc1)cn2-c1ccc(C)c(Cl)c1`?
HP1b chromo inh: 26.6%; G9a block: -33.5%[59 µM]; BAZ2B inh: inconclusive; JMJD2A Tudor inh: -24.5%

Results for Brc1ccc(-c2nc3ncccn3c2Nc2ccc3c(c2)OCCO3)o1 ?
HP1b chromo inh: -4.8%; PI5P4K alpha inh: -5.7; G9a block: inconclusive; BAZ2B inh: 50.1µM*; JMJD2A Tudor inh: inconclusive

Results for CCc1ccc(NC(=O)Cn2c(=O)n(CCCC(=O)NCc3ccccc3OC)c(=O)c3ccccc32)cc1 ?
HP1b chromo inh: 1.7%; G9a block: 11.6%[59 µM]; BAZ2B inh: 1.6%; JMJD2A Tudor inh: -14.7%

How did Cc1ccccc1NC(=O)c1sc2nc(N3CCOCC3)c3c(c2c1N)CCCC3 do in these assays?
HP1b chromo inh: 29.7%; PI5P4K alpha inh: -11.7; G9a block: -1.0%[0.0925 µM]; BAZ2B inh: 13.7%; JMJD2A Tudor inh: 2.3%

Results for CCOc1ccc(NC(=O)CSc2nnc3c(C)cc4ccccc4n23)cc1 ?
HP1b chromo inh: 66.0%; G9a block: 19.7%[59 µM]; BAZ2B inh: 10.2%; JMJD2A Tudor inh: 0.0%

What do the screens show for `Cc1ccc(NS(=O)(=O)c2c(C)nc3sc(C)c(C)n3c2=O)cc1F`?
HP1b chromo inh: 41.2%; G9a block: -8.5%[59 µM]; BAZ2B inh: -27.1%; JMJD2A Tudor inh: -12.1%

How did CN(C)c1ccc(/C=c2\sc3n(c2=O)CCCN=3)cc1 do in these assays?
HP1b chromo inh: 15.9%; PI5P4K alpha inh: 4.3; G9a block: 3.16µM*; L3MBTL1 inh: -3.1%; BAZ2B inh: -34.3%; JMJD2A Tudor inh: -22.6%[11.4 µM]

What do the screens show for `CN(C)S(=O)(=O)c1cccc(-c2nn(-c3ccccc3)cc2/C=C2\SC(=S)NC2=O)c1`?
HP1b chromo inh: inconclusive; PI5P4K alpha inh: -85.6*; G9a block: 39.8µM*; L3MBTL1 inh: -16.4%; BAZ2B inh: 31.6µM*; JMJD2A Tudor inh: 39.8µM*

How did CCn1c(CSc2nc3ccccc3s2)nc2ccccc21 do in these assays?
HP1b chromo inh: 31.1%; G9a block: 10µM*; BAZ2B inh: -2.9%; JMJD2A Tudor inh: -8.3%

Results for COc1ccc(NC(=O)CN(C)C(C)C(=O)N2CCCCC2)cc1 (configuration not stated) ?
HP1b chromo inh: -49.6%; G9a block: inconclusive; BAZ2B inh: 22.4µM*; JMJD2A Tudor inh: 0.891µM*

What do the screens show for `CN(CCCCOc1ccc(F)cc1)Cc1ccccc1`?
HP1b chromo inh: inconclusive; PI5P4K alpha inh: 3.3; L3MBTL1 inh: -0.8%; BAZ2B inh: 79.4µM*; JMJD2A Tudor inh: 22.4µM*

How did COc1ccc(NC(=O)Cn2c(=O)n(-c3cccc(C)c3)c(=O)c3c2c2cc(C)ccc2n3C)cc1OC do in these assays?
HP1b chromo inh: 36.8%; G9a block: -1.5%[59 µM]; BAZ2B inh: -2.7%; JMJD2A Tudor inh: 1.0%

What do the screens show for `C=CCn1c(SCc2nc3sc(C(=O)O)c(C)c3c(=O)[nH]2)nnc1-c1ccc(F)cc1`?
HP1b chromo inh: 23.4%; PI5P4K alpha inh: inconclusive; G9a block: 26.9%[12.7 µM]; L3MBTL1 inh: -4.6%; BAZ2B inh: -17.5%; JMJD2A Tudor inh: -16.0%
